Source: PubChem
Tau filament bind: binders of human tau filaments. P10636. recombinant tau filaments, thioflavin S fluorescence, 15 h; filaments grown with octadecylsulfate alongside compound. Potency, µM (titrated, usually from 57.1 µM). 71,000 compounds, 2% hits. AID 596;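 further: actives lower thioflavin S fluorescence by blocking filaments or displacing dye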
Target sequence (P10636 whole entry, looked up): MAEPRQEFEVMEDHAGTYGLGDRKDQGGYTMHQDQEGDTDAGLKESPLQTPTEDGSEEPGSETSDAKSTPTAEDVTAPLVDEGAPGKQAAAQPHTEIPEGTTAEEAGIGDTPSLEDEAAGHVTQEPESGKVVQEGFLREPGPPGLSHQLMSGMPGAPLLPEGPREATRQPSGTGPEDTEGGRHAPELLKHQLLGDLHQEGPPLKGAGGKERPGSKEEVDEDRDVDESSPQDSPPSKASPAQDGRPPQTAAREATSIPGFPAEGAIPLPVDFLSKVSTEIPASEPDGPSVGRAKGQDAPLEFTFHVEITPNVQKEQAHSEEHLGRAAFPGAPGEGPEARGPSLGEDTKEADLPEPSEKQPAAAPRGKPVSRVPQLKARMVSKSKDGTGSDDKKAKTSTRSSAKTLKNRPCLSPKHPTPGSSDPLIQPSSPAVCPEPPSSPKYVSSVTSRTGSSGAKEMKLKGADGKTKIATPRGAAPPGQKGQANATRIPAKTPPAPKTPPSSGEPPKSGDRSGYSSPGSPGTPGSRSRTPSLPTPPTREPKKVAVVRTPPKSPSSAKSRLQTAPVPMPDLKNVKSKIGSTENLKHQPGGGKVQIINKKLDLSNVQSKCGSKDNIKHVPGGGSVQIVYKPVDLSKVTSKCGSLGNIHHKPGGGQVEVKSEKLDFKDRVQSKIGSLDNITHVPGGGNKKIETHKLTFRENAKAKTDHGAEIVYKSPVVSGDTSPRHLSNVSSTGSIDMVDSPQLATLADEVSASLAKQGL
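Read-out: ThS fluorescence, 450 nm excitation/510 nm emission; lower signal marks blocked filament formation or displaced dye. Tau at 1 uM with 30 uM ODS, 10 uM ThS, 5 mM DTT, 100 mM NaCl, 10 mM HEPES pH 7.4; 15 h, 37 C.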
Hsp90 Hop PPI: changes Hsp90-Hop TPR2A binding signal, up or down; AlphaScreen TPR2A-His6 binding biotin-Hsp90 C-terminal peptide; AID 595; Potency, µM (highest dose often 57 µM); 71,000 compounds, 0.44% hits; active means well fitted curve in either direction with a large enough effect; inconclusive means small, poorly fitted or top-dose-only effect, or another doubt
BRCT inh green: BRCA1 BRCT-phosphoprotein interaction inhibition; P38398; BRCA1 BRCT-phosphopeptide binding, green fluorescence polarization; Potency, µM (series often up to 76.9 µM), most hits filed as inhibitors; 75,000 compounds, 0.05% hits; AID 875
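Fluorescence polarization: His-tagged BRCT (~35 kDa BRCA1 C-terminus, 250 nM) bound to 100 nM fluorescein-labeled phosphorylated 10-aa BACH1 peptide, pH 7.3 phosphate buffer with DTT and Tween 20. Compounds incubated 12 min at room temperature; inhibition read as lowered polarization.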
BRCT PPI red: BRCT-phosphoprotein interaction inhibition (red fluorophore) | 75,000 compounds, 0.03% hits | BRCT-phosphopeptide binding, red fluorescence polarization | AID 892 | P38398 | Potency, µM (series often up to 76.9 µM), most hits filed as inhibitors
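Rhodamine-labelled pBACH1 10-mer (100 nM) bound to BRCT domain (100 nM) at pH 7.3; compounds incubated 12 min room temperature, polarization read. Free peptide defines full inhibition; unlabelled decapeptide titrated as control.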
TsaE inh: displaces an ADP probe from E. coli YjeE (TsaE); P0AF67; purified YjeE enzyme, qHTS inhibition assay; Potency, µM; 71,000 compounds, 0.05% hits; AID 605
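Purified YjeE (10 uM) with BODIPY Texas Red-labeled ADP probe (2 uM); compounds pin-transferred, 15 min at room temperature. Binding inhibition read as decreased fluorescence polarization; ADP titration as control.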
DNA Pol III inh: DNA polymerase III holoenzyme inhibition; reconstituted DNA polymerase III holoenzyme replication, biochemical; Potency, µM (highest dose often 57.1 µM); 71,000 compounds, 0.25% hits
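Reconstituted *E. coli* holoenzyme (0.35 nM Pol III, 1 nM beta, 154 nM SSB, 2 nM primase) was preincubated with compound for 15 min at RT. Synthesis on 1.4 nM ssM13Gori ran 35 min, then was stopped with PicoGreen/EDTA and read as dsDNA fluorescence.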
Large screens that a line does not name were inactive. Sampled rows, rich in hits. Any-hit rate of the full collection: about 2.4%. Unless noted, the call rests on the fitted dose curve; in most records, active means well fitted curve in the direction sought with a large enough effect; inconclusive means small, poorly fitted or top-dose-only effect, or another doubt; inactive means no such curve, though single readings can be large; an effect the other way counts as inactive or inconclusive.

COCCn1c(=O)c(-c2cc(F)cc(F)c2)nc2cnc(Oc3ccc(OC)cc3)nc21	Tau filament bind 16µM
Oc1c(C(Nc2ccccn2)c2ccccn2)ccc2cccnc12 (stereo unspecified)	Hsp90 Hop PPI 3.2µM
CC(=NCCCn1ccnc1)C1=C(O)c2ccccc2C1=O	Hsp90 Hop PPI 13µM
Cc1ccc(Nc2nc(C)c(CCC(C)C)c(=O)[nH]2)cc1	none
COC(=O)c1ccc2c(=O)[nH]c(CN3c4ccccc4CC3C)nc2c1 (stereo unspecified)	Tau filament bind inconclusive
Nc1[nH]nc2nc3ccccc3nc12	Tau filament bind 40µM
CC(=O)NC(c1ccco1)c1ccc2cccnc2c1O (stereo unspecified)	Hsp90 Hop PPI 7.9µM
O=C(CSc1nnc(CNC(=O)c2ccccc2F)o1)c1ccc(Cl)cc1	Tau filament bind 31.6µM
COCCNc1ncnc2ccc(-c3ccccc3C(F)(F)F)cc12	none
O=C(Nc1ccc(SC(F)F)cc1)c1ccc2nccnc2c1	Tau filament bind 13µM
CO[C@]1(C2=NCCN2)COc2ccccc2O1	Tau filament bind inconclusive
CC1(C)CC(NC(=O)c2ccccc2Cl)CC(C)(C)N1	none
CC(C)(C)C(=O)/C=C(N)/C=C/c1ccccc1	Tau filament bind 25.1µM
O=C1CCCC=C1[C@@H](O)CCOCc1ccccc1	none (no result: Tau filament bind, Hsp90 Hop PPI, TsaE inh, DNA Pol III inh)
Cc1ccc(N)cc1O	none
CCC1OC(=O)C(C)[C@@H](O[C@H]2C[C@@](C)(OC)C(O)C(C)O2)C(C)[C@@H](O[C@@H]2OC(C)CC(N(C)C)C2O)[C@@](C)(O)CC(C)C2NC(COCCOC)O[C@H](C2C)[C@@]1(C)O (stereo partly specified)	none (no result: Tau filament bind, Hsp90 Hop PPI, TsaE inh, DNA Pol III inh)
O=c1c2ccccc2sc2c(CO)ccc(NCCN3CCCCC3)c12	Tau filament bind 3.16µM
COC(=O)c1cn(CCOc2ccccc2)c2ccccc12	Hsp90 Hop PPI 25.1µM
CCOc1ccc(C(C)=O)cc1N1C(=O)C2C3C=CC(O3)C2C1=O (stereo unspecified)	none
CC1(C)CC(Nc2ccc(Nc3ccccc3)cc2)CC(C)(C)N1	Tau filament bind 1.58µM
O=S(=O)(O)c1cc(O)c2c(O)c(N=Nc3cccc4ccccc34)c(S(=O)(=O)O)cc2c1	Tau filament bind inconclusive, Hsp90 Hop PPI inconclusive
Cc1cccn2c(=O)c3cc(C(=O)NC4CCCC4)c(=N)n(C4CCCC4)c3nc12	Tau filament bind 0.4µM
COC(=O)c1ccccc1NC(=O)CNc1cc(Cl)ccc1N1CCOCC1	Tau filament bind 16µM, Hsp90 Hop PPI inconclusive
COc1cc(NCC[C@@H]2CCCCN2)c2ncccc2c1	none
C/C(=C\COc1cc(=O)[nH]c2ccccc12)CC[C@@H](O)C(C)(C)O	Tau filament bind 40µM (no result: BRCT inh green, BRCT PPI red)
O=C(c1ccco1)N1CCC2(CCCN(c3ccccc3)C2)CC1	none
COCCN(CCOC)C(=O)c1ccc(Cc2nc3ccccc3[nH]2)cc1	none (no result: Tau filament bind, Hsp90 Hop PPI, TsaE inh, DNA Pol III inh)
CCCC12CN3CC(C)(CN(C1)C31C(=O)Nc3ccc(C)cc31)C2=O (stereo unspecified)	Tau filament bind 20µM
CCN(CC)CCNc1ccc(CO)c2sc3ccccc3c(=O)c12	Tau filament bind 3.98µM, DNA Pol III inh inconclusive
O=C(O)C1Nc2c(O)cccc2C2C=CCC12 (stereo unspecified)	Tau filament bind 13µM, Hsp90 Hop PPI 25µM, DNA Pol III inh 3.2µM
Cc1noc(C)c1C(=O)N1CCC2(CCN(C(=O)NC(C)C)CC2)CC1	none
COc1ccc2nc(C)cc(Nc3ccc(N4CCOCC4)cc3)c2c1	Tau filament bind 5.01µM
Cc1ccc(-c2nc(-c3ccccc3)no2)c(Cl)c1	Hsp90 Hop PPI 25µM
COc1cc(NC(=O)C2CCCN2S(=O)(=O)c2ccc3c(c2)CCC(=O)N3)cc(OC)c1 (stereo unspecified)	Hsp90 Hop PPI inconclusive
[O-][n+]1c(CN2CCCCC2)nc2cccc3c2c1-c1ccccc1-3	none
CNc1cc(-c2ccccc2CN(C)C)ncn1	none
O=C(Nc1cccc(Oc2ccc3c(c2)C(=O)NC3=O)c1)c1ccco1	Tau filament bind 25µM
CC(=O)OC[C@@H]1O[C@H](C/C=N\OC[C@@H](O)[C@H]2O[C@H]3OC(C)(C)O[C@H]3[C@@H]2O)C=C[C@@H]1OC(C)=O	none (no result: Tau filament bind, Hsp90 Hop PPI, TsaE inh, DNA Pol III inh)
CCCN(CCC)c1nc2ccccc2nc1C(C#N)C(=O)OCCOC (stereo unspecified)	Tau filament bind 1.3µM
COCCNC(=O)c1cc2c(=O)n3cccc(C)c3nc2n(Cc2ccncc2)c1=N	none
CC(C)n1cc(/C=C(\C#N)S(=O)(=O)c2ccccc2)c2ccccc21	Tau filament bind 7.9µM
CN(C)C(=O)c1ccc(-c2cncnc2N2CCNCC2)cc1	none
O=C(Nc1ccc2c(c1)OCCO2)c1ccc2nccnc2c1	none
COCCn1c(=N)c(C(=O)NCc2ccco2)cc2c(=O)n3ccccc3nc21	none
O=S(=O)(c1ccccc1)N1CCC2(CCCN(c3ccccn3)C2)CC1	none
Nc1ncnc2c1nc(Br)n2[C@@H]1O[C@H]2COP(=O)(O)O[C@@H]2[C@H]1O	none
CC(C)CO/N=C1/C[C@@H](O)[C@@H](O)[C@@H]2[C@@H]3C(=O)N(Cc4ccccc4)C(=O)[C@H]3CC[C@H]12	none (no result: Tau filament bind, Hsp90 Hop PPI, TsaE inh, DNA Pol III inh)
O=C(NC1CCN(Cc2ccccc2)CC1)C1CCCN(S(=O)(=O)c2cccc3nonc23)C1 (stereo unspecified)	Tau filament bind 16µM
CCCn1c(C)nc2c(NCCOC)nc(C)nc21	none
OCCN1CCN(C(c2cccs2)c2ccc3cccnc3c2O)CC1 (stereo unspecified)	Tau filament bind 6.3µM, Hsp90 Hop PPI 32µM
CC(C)(C)c1cc(C(c2cccnc2)N2CCN(CCO)CC2)cc(C(C)(C)C)c1O (stereo unspecified)	none
Nc1cccc2c(N)cccc12	Tau filament bind 31.6µM
CN1CCN(C(=O)c2cc3nc(-c4ccccc4)cc(C(F)(F)F)n3n2)CC1	Tau filament bind 25.1µM
COc1ccc2c(c1)Cc1cc(N=[N+]([O-])c3ccc4c(c3)Cc3cc(OC)ccc3-4)ccc1-2	Tau filament bind 3.16µM
COc1ccc2c(c1)CCc1c(-c3noc4c3CCc3cc(OC)ccc3-4)noc1-2	none
C(=N\n1cnnc1)/c1ccc2ncccc2c1	Tau filament bind 12.6µM
